The subject of this assay is MDA-MB-468 breast. The assay can be described thus: NCI-60 one-dose screen, 48 h (100 = growth as untreated, 0 = no growth, -100 = all killed). Particulars: 10 µM unless noted.

The values below come from PubChem BioAssay (NCI).

Compounds without any hit were thinned out: in the full panel of roughly 83,000, 20% have a hit.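 Values shown are percent growth following 48 h exposure of cells in 96-well plates to a single concentration of compound; below 10 was considered active.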 Unmarked numbers belong to inactive results. Activity calls are given as the source filed them.

`CSCc1ncc(-c2ccc(C(F)(F)F)cc2)c(NC2CCCCCC2)n1`: the growth is 85.7% [25 µM].

Take `c1ccc2c(-c3nc4ccccc4[nH]3)cccc2c1`: the growth was -15.3% (active).

Turning to `COc1cc(-c2c(C#N)c(N)n3c(nc4ccccc43)c2C#N)cc(Br)c1OC`, the growth was 36.5%.

For `CNC(=O)c1cc(Oc2ccc3c(c2)sc2nc(-c4ccc(NC(C)=O)cc4)cn23)ccn1`, the growth is 86.3%.

In the case of `CCN1C2CCC1/C(=C\c1ccc(F)cc1)C(=O)/C2=C/c1ccc(F)cc1`, the growth is 11.1%.

For `CCN(CC)CCCCCCCNc1cc(OC)cc2c(C)ccnc12`, the growth is 40.5%.

For the compound `O=C1CCC/C=C\C[C@H]2C=CC(=O)/C2=C/C[C@H](CCc2cccc(C(F)(F)F)c2)O1`, the growth is -38.3% (active).

Consider `COc1cc2c(cc1-c1c(C)noc1C)ncc1nc(-c3ccccn3)n([C@H](C)COC(F)F)c12`, for which the growth is 46.5%.

In the case of `Nc1ccc(N=Nc2ccc(S(=O)(=O)O)cc2)c2ccccc12`, the growth was 97.2%.

In the case of `COc1ccc(-n2nc(C(=O)NCC(=O)O)nc2-c2ccccc2)cc1`, the growth is 115%.

Turning to `COc1cc(C2CC(c3cccc(Nc4ccncc4)c3)=Nc3c(N)ncnc3N2)cc(OC)c1OC` (stereo not given), the growth is 47.6%.

As to `CCOC(=O)c1c(Nc2ccccc2)nn2c(N)c(C#N)c(-c3ccc(Cl)cc3)nc12`, the growth is 76.8%.

On to `C[C@H]1[C@H](C)CC[C@]2(CO)CC[C@]3(C)C(=CC[C@@H]4[C@@]5(C)CCCNC(C)(C)[C@@H]5CC[C@]43C)[C@H]12`, for which the growth was -78.6% (active).

In the case of `O=C1c2cccc3cc([N+](=O)[O-])cc(c23)C(=O)N1CCN1CCCC1`, the growth is -53.4% (active).

As for `O=C(Nc1ccc(Cl)cc1F)c1cc(I)ccc1O`, the growth was 41.4%.

For the compound `Cc1ccc(SCN2CCN(c3cccc(Cl)c3)CC2)cc1`, the growth was 115%.

Turning to `CC1(C)N=C(N)N=C(N)N1c1cccc(CCCCOc2ccccc2)c1`, the growth is 10.1%.

For `O=S(=O)(Nc1ccc(C2CC2)cc1)c1ccc(-c2cnc(C3CC3)o2)cc1`, the growth is 18.4%.

Turning to `COc1ccc(OC)c(/C=C2\Oc3cc(OCCN4CCC(Cc5ccccc5)CC4)ccc3C2=O)c1`, the growth is 64.8%.

On to `O=C(Nc1ccc(OCc2nnc(-c3ccc(Cl)cc3)o2)c(F)c1)Nc1ccc(Cl)c(C(F)(F)F)c1`, for which the growth was -24.8% (active).

Take `CCCCCc1c(C)[nH]c(/C=C2\N=C(c3ccc[nH]3)C=C2Oc2ccc(OC)cc2)c1C`: the growth was -54.8% [100 µM] (active).

Consider `CCOC(=O)c1c(Nc2ccccc2)nn2c(N)c(C#N)c(-c3ccccc3)nc12`, for which the growth is 62.4%.

For `COc1cc2ncnc(Nc3ccc(S(=O)(=O)Nc4cc(C)on4)cc3)c2cc1OCCCN1CCOCC1`, the growth was 103%.

For the compound `N#Cc1cnn2c(-c3ccc(Cl)cc3)nc(NC3CC3)nc12`, the growth is 97%.

`CC(O)CCNC(c1ccccc1)C(O)c1ccccc1` (stereo not given): the growth was 116%.

For the compound `CC(=O)N1C(=S)NC(=O)C1CC(C)C` (stereo not given), the growth is 100%.

Consider `CCOC(=O)C(=O)CC(=O)c1ccccc1`, for which the growth is 96.9%.

As to `CCOC(=O)c1c(Cl)c2c(n1Cc1ccc(OC)cc1)-c1oncc1CCC2`, the growth was 101%.

As for `Cc1c(C)c([N+](=O)[O-])c(C)c([N+](=O)[O-])c1C`, the growth is 97.6%.

As to `Cc1ccc(C(=O)c2ccccc2)c(C)c1`, the growth was 111%.

For the compound `NS(=O)(=O)c1ccc(CCn2c(SCC(=O)N/N=C/c3cccnc3)nc3ccccc3c2=O)cc1`, the growth was 92.9%.

As for `C=CCNC(=S)N/C=C(/C(=O)c1ccccc1)c1ccccc1`, the growth is 102%.

For the compound `CCOC(=O)C(=Cc1ccc(Br)cc1)C(=O)OCC`, the growth is -73.3% (active).

Regarding `C#CC[C@@H]1C[C@]2(C)[C@H]3CC[C@@H]4[C@H]5C(C(=C)C)CC[C@]5(C(=O)NCCCN5CCN(CCCN)CC5)CC[C@@]4(C)[C@]3(C)CC[C@H]2C(C)(C)[C@H]1OC(C)=O` (stereo not given in full), the growth is -76.5% (active).

With `CCOC(=O)C(=Cc1cccc(Cl)c1)C(=O)OCC`, the growth is 37.9%.

Regarding `COc1ccccc1NC1=C(Cl)C(=O)c2nc(C)ccc2C1=O`, the growth is -79.7% (active).

For the compound `Cn1ncc(CC(=O)O)c1-n1nnc2cc(Cl)ccc2c1=O`, the growth was 89.5%.

As to `COc1ccc(-n2ncc3c2ccc2cc(S(=O)(=O)c4ccccc4)c(=O)n(C)c23)cc1`, the growth is 94.5%.

Turning to `Nc1cc2c3c(cccc3c1)C(=O)N(CCN1CCCC1)C2=O`, the growth is 40.2%.

With `CCOc1ccccc1NC1=C(Cl)C(=O)c2nc(C)ccc2C1=O`, the growth was -90.7% (active).

With `CCOC(=O)c1c(NC(=O)C2CCCCC2C(=O)O)sc2c1CCCC2` (stereo not given), the growth is 103%.

As to `Oc1ccc(Nc2ccc3ccccc3c2)cc1`, the growth is 30.5%.

As for `CC(C)[C@@H]1CC[C@]2(CO2)[C@@H]2C(=O)OCC(C(=O)O)=C[C@H]21`, the growth was 7.72% (active).

As to `Cc1cccc(NC(=O)N/C(N)=N/c2nc(C)c(C)s2)c1`, the growth was 14%.

Consider `C=C(CNCCO)[C@@H]1CC[C@]2(CO)CC[C@]3(C)[C@H](CC[C@@H]4[C@@]5(C)CCC(N)C(C)(C)[C@@H]5CC[C@]43C)[C@@H]12` (stereo not given in full), for which the growth is -40.9% (active).

For `CCN(CC)Cc1cc(Nc2ccnc3cc(Cl)ccc23)cc(-c2ccc(Cl)cc2)c1O`, the growth is 5.28% (active).

On to `O=C(CSC(=S)N1CCCCC1)Nc1ccccc1`, for which the growth was 103%.

With `COc1ccc(-c2nn(-c3cccc(Cl)c3)cc2-c2cc(-c3ccc(Br)cc3)nc(N)n2)cc1`, the growth is 95%.

As for `COc1ccccc1NC(=O)n1c(=O)cc(C)c2ccc(O)cc21`, the growth is 96.3%.

Consider `CCOC(=O)CC(C)=N`, for which the growth is 92.8%.

Regarding `O=C(C=P(c1ccccc1)(c1ccccc1)c1ccccc1)c1ccc(Br)cc1`, the growth was 92%.

For `COc1cccc(-c2nn(-c3ccccc3)cc2-c2ccnc(NCCCO)c2)c1`, the growth was 23.8%.

On to `COc1ccccc1/C=C\C(=O)c1ccccc1`, for which the growth was 82.7%.

Take `CC(=O)N[C@H](C(=O)N[C@@H](CCCNC(=N)N)C(=O)N[C@@H](CCCCN)C(=O)N[C@@H](CCCNC(=N)N)C(=O)NC(C(=O)N[C@@H](CC(C)C)C(=O)N[C@@H](CCCNC(=N)N)C(=O)N[C@@]1(C)CCC/C=C\CCC[C@@](C)(C(=O)N[C@@H](CCCNC(=N)N)C(=O)N[C@@H](CCC(=O)O)C(=O)N[C@@H](CC(C)C)C(=O)N[C@H](C(=O)N[C@@H](CCC(=O)O)C(N)=O)C(C)C)NC(=O)[C@H](CCC(N)=O)NC(=O)[C@H](CC(C)C)NC(=O)[C@H](CC(C)C)NC1=O)[C@@H](C)O)C(C)C` (stereo not given in full): the growth was 31.9%.

As for `Cc1ccc(S(=O)(=O)NCN2C(=O)c3ccccc3C2=O)cc1`, the growth is 93.6%.

With `CC(C)(C)CC(C)(C)Nc1c(-c2ccncc2)nc2cnccn12`, the growth was 87.5%.

`C=CCN=c1sc2c(n1NC(=O)c1cc3ccc1CCc1ccc(cc1)CC3)C(=O)c1ccccc1C2=O`: the growth was -30.1% (active).

Turning to `CC(C)(C)CC(C)(C)c1ccc(O)c(Cc2ccc(Cl)cc2Cl)c1`, the growth is -88.6% (active).

In the case of `CCN1C(=O)N(CC)C2Nn3c(s/c(=C4\C(=O)N(C5CCCC5)c5ccccc54)c3=O)=NC21` (stereo not given), the growth is 11%.

As for `COc1ccc(C2NC(=O)C(C#N)c3c2sc2c(F)cccc32)c(OC)c1` (stereo not given), the growth was 24.3%.

On to `CN1C(=O)N(C)C2C1NN=c1s/c(=C\c3ccc(F)cc3)c(=O)n12` (stereo not given), for which the growth was -11.4% (active).

For the compound `Cn1c(SCC(=O)c2ccc(Br)cc2)nc2ccccc2c1=O`, the growth was 89.9%.

As to `COc1ccc2c(c1)c(-c1nc(-c3c[nH]c4ncccc34)cs1)cn2CCCN1CCOCC1`, the growth is 42%.

As for `CNC(=O)c1cc(-n2ccc3cc(NC(=O)Nc4ccc(N5CCOCC5)c(C(F)(F)F)c4)ccc32)ccn1`, the growth was 95.2%.

`Cn1c(/C=C(\C#N)c2ccccc2)nc2c(N3CCOCC3)nc(Cl)nc21`: the growth is -47.9% (active).

For `O=c1[nH]c(CCl)nc2c1cnn2-c1ccccc1`, the growth is 96.6%.

For the compound `CN(C)CCCOc1ccc2c(c1)CN(C(=O)c1cc(C(=O)N3Cc4cccc(F)c4C3)ccc1O)C2`, the growth is 106%.

On to `COc1cc(NC(C)CCCNC(=O)CCC(=O)NCCCNCCCCCCCCNCCCNC(=O)CCC(=O)NCCCC(C)Nc2cc(OC)cc3cccnc23)c2ncccc2c1` (stereo not given), for which the growth was 16.8%.

As for `CCCN1CCN(c2ccc3nc(-c4ccc5nc(-c6cc(OC)ccc6OC)[nH]c5c4)[nH]c3c2)CC1`, the growth is 114%.

As to `COc1cc(C2CC(=O)Nc3c2c(C)nn3-c2nc3ccccc3[nH]2)c(OC)c2c1OCO2` (stereo not given), the growth was 36.7%.

As to `CCOc1cc(C2C(Cl)C(=O)N2n2cnnc2)ccc1O` (stereo not given), the growth is 111%.

As to `CCN(CC)CCCNc1ccc(C)c2sc3ccccc3c(=O)c12`, the growth was -34.8% (active).

In the case of `COc1ccc(-c2c(NC(=O)Nc3ccc(Cl)c(C(F)(F)F)c3)cnn2-c2ccc(S(N)(=O)=O)cc2)cc1`, the growth is 26.7%.

Turning to `CC(=O)OC[C@]12CCC(C)(C)C[C@H]1[C@@]1(O)[C@H](O)C[C@@H]3[C@@]4(C)CCCNC(C)(C)[C@@H]4CC[C@@]3(C)[C@]1(C)CC2`, the growth was 115%.

For the compound `CCc1ccc(-c2nnc(COc3ccc(-c4nc5ccccc5[nH]4)cc3OC)o2)cc1`, the growth was 86.9%.

For `COc1ccc2c(c1)oc1c(C)c3c(c(C)c12)C(=O)N(CCN1CCOCC1)C3=O`, the growth was 106%.

Consider `COc1ccc(-c2ccc(NNC(=O)c3ccc(F)cc3)nn2)cc1OC`, for which the growth was 56.2%.

As for `COc1cc(C(=O)/C=C/c2cc(C(=O)c3cc(OC)c(OC)c(OC)c3)ccc2OC)ccc1N`, the growth is -44.7% (active).

Regarding `CCN(CC)CCOc1cccc2c1C(=O)c1ccccc1C2=O`, the growth was 91.4%.

For the compound `COc1ccc(-c2csc(NC(=O)CO[N+](=O)[O-])n2)cc1`, the growth was 113%.
